According to PubChem BioAssay (EPA / NIEHS):
Activity calls are given as the source filed them. Rule for the calls: active = hit-call score of the fitted dose curve at least 0.9, where 1 is the maximum; inactive = score below 0.9.

Assays:
[1] = target: Transcription factor E2F1 (Homo sapiens) (UniProt Q01094); assay: ATG_E2F_CIS: Attagene CIS-FACTORIAL HepG2 Assay for human E2F Transcription Factor 1 (AID 2282935); conditions: HepG2 Attagene cis-reporter, E2F reporter RNA transcripts; actives raise or lower the signal
Chain of Transcription factor E2F1 (Homo sapiens) (Q01094 whole entry, looked up): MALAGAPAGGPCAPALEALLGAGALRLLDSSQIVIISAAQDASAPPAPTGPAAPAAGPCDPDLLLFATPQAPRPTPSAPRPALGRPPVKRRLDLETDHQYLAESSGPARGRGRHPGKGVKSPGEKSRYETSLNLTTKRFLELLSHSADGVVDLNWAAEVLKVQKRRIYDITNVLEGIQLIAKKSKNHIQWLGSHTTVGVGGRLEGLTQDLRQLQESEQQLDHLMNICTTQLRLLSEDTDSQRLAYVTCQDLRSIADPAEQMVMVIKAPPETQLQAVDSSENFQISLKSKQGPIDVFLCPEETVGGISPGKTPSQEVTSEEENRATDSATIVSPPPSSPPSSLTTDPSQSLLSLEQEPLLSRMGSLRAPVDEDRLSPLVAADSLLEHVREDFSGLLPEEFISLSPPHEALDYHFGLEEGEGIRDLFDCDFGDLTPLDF
In short: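 First, HepG2 cells were transfected with reporter transcription units. Next, they were dosed for 24 h. Then RNA was isolated, converted to cDNA, PCR-amplified, FAM-labeled, HpaI-digested and analyzed by capillary electrophoresis.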

[2] = ATG_E_Box_CIS: Attagene CIS-FACTORIAL HepG2 Assay for human Enhancer Box (E-box) (AID 2282936); conditions: HepG2 E-box cis-reporter transcription, actives raise or lower the signal
In short: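 Endogenous transcription factor activity was sensed in human HepG2 liver cells through transfected cis-promoter reporter units. After 24 h of dosing, total RNA was reverse-transcribed and reporter cDNA resolved by capillary electrophoresis.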

[3] = ATG_M_61_CIS: Attagene CIS-FACTORIAL HepG2 Assay for M61 Transcription Factor (Internal Marker) (AID 2282937); conditions: HepG2 Attagene CIS-FACTORIAL M61 internal marker reporter; actives raise or lower the signal
In short: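 Readout is reporter mRNA by RT-PCR, fluorescent primer extension and capillary electrophoresis, with gain or loss fitted relative to DMSO. Transfected HepG2 cells carrying endogenous-TF-driven cis reporters were exposed to chemicals for 24 hours.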

[4] = ATG_EGR_CIS: Attagene CIS-FACTORIAL HepG2 Assay for human Early Growth Response 1 (EGR1) (AID 2282938); conditions: HepG2 Attagene CIS-FACTORIAL EGR reporter mRNA; actives raise or lower the signal
In short: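 After 24 h compound exposure, RNA from reporter-transfected HepG2 cells was reverse-transcribed, PCR-amplified, fluorescently labelled and resolved by capillary electrophoresis. EGR1 reporter transcript changes, up or down, were fitted against DMSO, reflecting endogenous transcription-factor activity.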

[5] = ATG_M_19_CIS: Attagene CIS-FACTORIAL HepG2 Assay for M19 Transcription Factor (Internal Marker) (AID 2282939); conditions: HepG2 Attagene CIS-FACTORIAL M19 internal marker reporter; actives raise or lower the signal
In short: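 Readout: fluorescent reporter-transcript fragments by capillary electrophoresis after RT-PCR. Human HepG2 liver cells carried transfected MRTU constructs reporting endogenous transcription-factor activity; exposure 24 h. Gain or loss of signal fitted relative to DMSO.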

[6] = ATG_ERE_CIS: Attagene CIS-FACTORIAL HepG2 Assay for Estrogen Response Element (ERE) (AID 2282940); conditions: HepG2 ERE cis-reporter, Attagene RNA transcript; actives raise or lower the signal
In short: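 Readout: reporter mRNA induction by RT-PCR, FAM-labelled primer extension, HpaI digestion and capillary electrophoresis, 24 h after dosing transfected HepG2 cells. Endogenous transcription factors act on cis-element-regulated reporters. Gain or loss fitted against DMSO.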

[7] = ATG_Ets_CIS: Attagene CIS-FACTORIAL HepG2 Assay for human Erythroblast Transformation Specific (ETS) (AID 2282941); conditions: HepG2 ETS cis-reporter transcription, actives raise or lower the signal
In short: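 Multiplexed reporter transcript profiling: HepG2, 24 h treatment, total RNA to cDNA, PCR, 6-FAM labelling, HpaI cut, capillary electrophoresis. Gain- or loss-of-signal fitted against DMSO.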

[8] = target: Hepatocyte nuclear factor 3-beta (Homo sapiens) (UniProt Q9Y261); assay: ATG_FoxA2_CIS: Attagene CIS-FACTORIAL HepG2 Assay for human Forkhead box A2 (FOXA2) (AID 2282942); conditions: HepG2 cis-reporter transcription factor activity, 24 h; actives raise or lower the signal
Chain of Hepatocyte nuclear factor 3-beta (Homo sapiens) (Q9Y261 whole entry, looked up): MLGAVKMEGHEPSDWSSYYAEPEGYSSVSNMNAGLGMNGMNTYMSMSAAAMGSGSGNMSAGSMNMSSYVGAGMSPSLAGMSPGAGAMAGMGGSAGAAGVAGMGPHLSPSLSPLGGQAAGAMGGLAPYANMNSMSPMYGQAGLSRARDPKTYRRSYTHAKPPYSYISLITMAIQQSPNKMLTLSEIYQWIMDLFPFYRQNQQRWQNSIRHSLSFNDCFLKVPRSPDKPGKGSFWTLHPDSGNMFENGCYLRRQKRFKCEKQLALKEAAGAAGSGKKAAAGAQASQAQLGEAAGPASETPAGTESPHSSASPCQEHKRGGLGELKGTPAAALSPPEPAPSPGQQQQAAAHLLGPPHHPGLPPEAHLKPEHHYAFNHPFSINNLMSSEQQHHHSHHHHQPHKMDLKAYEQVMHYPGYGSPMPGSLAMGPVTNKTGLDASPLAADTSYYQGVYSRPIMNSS
In short: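 Endogenous transcription factor activity is captured via cis-element-driven reporter transcripts in transfected HepG2. Total RNA taken at 24 h post-dosing; labelled RT-PCR products resolved by capillary electrophoresis. Gain or loss fitted versus DMSO.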

[9] = ATG_FoxO_CIS: Attagene CIS-FACTORIAL HepG2 Assay for human Forkhead box O (FoxO) (AID 2282943); conditions: HepG2 Attagene cis-reporter, FoxO element, mRNA; actives raise or lower the signal
In short: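 HepG2 cells transiently transfected with cis-promoter-driven multiple reporter transcription units; 24 h after chemical dosing, reporter mRNA quantified by RT-PCR, fluorescent primer extension, HpaI digestion and capillary electrophoresis. Bidirectional fitting versus DMSO baseline.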

[10] = ATG_GATA_CIS: Attagene CIS-FACTORIAL HepG2 Assay for human GATA Binding Protein (AID 2282944); conditions: HepG2 GATA cis-element reporter, Attagene multiplex mRNA; actives raise or lower the signal
In short: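 Read-out: fluorescent reporter mRNA fragments resolved by capillary electrophoresis after RT-PCR. Human liver HepG2 cells carried transiently transfected cis-regulated reporter constructs; chemicals incubated 24 h; gain or loss of signal fitted relative to DMSO.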

[11] = ATG_GLI_CIS: Attagene CIS-FACTORIAL HepG2 Assay for human Zinc Finger Protein GLI1 (AID 2282945); conditions: HepG2, Attagene cis-factorial reporter mRNA, GLI element; actives raise or lower the signal
In short: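 HepG2 cells transiently transfected with cis-promoter multiplexed reporter units report endogenous transcription factor activity. After 24 h chemical exposure, reporter mRNA was quantified by RT-PCR, 6-FAM labelling, HpaI digestion and capillary electrophoresis, with bidirectional fitting against DMSO.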

[12] = target: Bile acid receptor (Homo sapiens) (UniProt Q96RI1); assay: ATG_IR1_CIS: Attagene CIS-FACTORIAL HepG2 Assay for human Nuclear Receptor Subfamily 1 Group H Member 4 (NR1H4), IR1 submotif (AID 2282946); conditions: IR1 reporter transcription, actives raise or lower the signal
Chain of Bile acid receptor (Homo sapiens) (Q96RI1 whole entry, looked up): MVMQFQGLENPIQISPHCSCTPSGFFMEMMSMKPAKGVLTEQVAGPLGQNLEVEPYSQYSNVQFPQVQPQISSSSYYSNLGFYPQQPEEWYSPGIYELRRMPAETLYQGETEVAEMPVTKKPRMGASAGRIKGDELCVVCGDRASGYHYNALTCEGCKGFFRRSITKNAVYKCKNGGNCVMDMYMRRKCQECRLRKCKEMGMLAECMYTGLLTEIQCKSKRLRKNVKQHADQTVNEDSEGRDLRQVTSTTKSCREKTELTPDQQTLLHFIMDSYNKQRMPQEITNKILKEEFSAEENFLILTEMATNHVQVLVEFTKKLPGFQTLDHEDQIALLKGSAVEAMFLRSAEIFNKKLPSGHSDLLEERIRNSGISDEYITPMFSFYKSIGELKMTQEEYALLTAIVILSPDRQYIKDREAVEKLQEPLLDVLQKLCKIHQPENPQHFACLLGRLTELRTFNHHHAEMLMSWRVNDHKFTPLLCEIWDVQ
In short: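 Readout: reporter transcript levels by RT-PCR with fluorescent capillary electrophoresis, from HepG2 cells transiently transfected with multiplexed cis-regulated reporters and dosed 24 h. Gain- or loss-of-signal fitted versus DMSO negative control.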

[13] = ATG_GRE_CIS: Attagene CIS-FACTORIAL HepG2 Assay for human Glucocorticoid Response Elements (GRE) (AID 2282947); conditions: HepG2 GRE cis-reporter, Attagene multiplex mRNA; actives raise or lower the signal
In short: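 Cells (HepG2) bearing transfected cis-promoter reporter transcription units were treated with chemical for 24 hours. Reporter mRNA was measured via RT-PCR with capillary electrophoresis, and activity was fitted in both directions relative to DMSO.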

[14] = ATG_ISRE_CIS: Attagene CIS-FACTORIAL HepG2 Assay for human Interferon Regulatory Factor 1 (IRF1) binding to an Interferon-Stimulated Response Element (ISRE) (AID 2282948); conditions: HepG2 ISRE cis-reporter (Attagene), mRNA transcription readout; actives raise or lower the signal
In short: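 Signal reflects induction or loss of ISRE-linked reporter mRNA in transiently transfected HepG2 cells after a 24 h treatment, detected by fluorescent RT-PCR fragments on capillary electrophoresis and normalised to DMSO.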

[15] = ATG_M_32_CIS: Attagene CIS-FACTORIAL HepG2 Assay for M32 Transcription Factor (Internal Marker) (AID 2282949); conditions: HepG2 Attagene cis-factorial M32 reporter, mRNA; actives raise or lower the signal;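 note: background control marker of the multiplexed CIS panel rather than a real target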
In short: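 HepG2 transfectants (cis-regulated reporter transcription units) dosed 24 h. Reporter mRNA by RT-PCR plus CE, analysed as gain or loss relative to DMSO.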

[16] = ATG_M_06_CIS: Attagene CIS-FACTORIAL HepG2 Assay for M06 Transcription Factor (Internal Marker) (AID 2282950); conditions: HepG2 Attagene CIS-FACTORIAL M06 internal marker reporter; actives raise or lower the signal
In short: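 Terse: HepG2, transient MRTU transfection (FuGene 6), 24 h dosing; total RNA, oligo(dT) RT, PCR, FAM label, HpaI cut, capillary electrophoresis; bidirectional fit vs DMSO baseline; background-control endpoint.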

[17] = target: Hypoxia-inducible factor 1-alpha (Homo sapiens) (UniProt Q16665); assay: ATG_HIF1a_CIS: Attagene CIS-FACTORIAL HepG2 Assay for human Hypoxia Inducible Factor 1 (HIF1A) (AID 2282951); conditions: HepG2 Attagene cis-factorial HIF1a reporter transcription; actives raise or lower the signal
Chain of Hypoxia-inducible factor 1-alpha (Homo sapiens) (Q16665 whole entry, looked up): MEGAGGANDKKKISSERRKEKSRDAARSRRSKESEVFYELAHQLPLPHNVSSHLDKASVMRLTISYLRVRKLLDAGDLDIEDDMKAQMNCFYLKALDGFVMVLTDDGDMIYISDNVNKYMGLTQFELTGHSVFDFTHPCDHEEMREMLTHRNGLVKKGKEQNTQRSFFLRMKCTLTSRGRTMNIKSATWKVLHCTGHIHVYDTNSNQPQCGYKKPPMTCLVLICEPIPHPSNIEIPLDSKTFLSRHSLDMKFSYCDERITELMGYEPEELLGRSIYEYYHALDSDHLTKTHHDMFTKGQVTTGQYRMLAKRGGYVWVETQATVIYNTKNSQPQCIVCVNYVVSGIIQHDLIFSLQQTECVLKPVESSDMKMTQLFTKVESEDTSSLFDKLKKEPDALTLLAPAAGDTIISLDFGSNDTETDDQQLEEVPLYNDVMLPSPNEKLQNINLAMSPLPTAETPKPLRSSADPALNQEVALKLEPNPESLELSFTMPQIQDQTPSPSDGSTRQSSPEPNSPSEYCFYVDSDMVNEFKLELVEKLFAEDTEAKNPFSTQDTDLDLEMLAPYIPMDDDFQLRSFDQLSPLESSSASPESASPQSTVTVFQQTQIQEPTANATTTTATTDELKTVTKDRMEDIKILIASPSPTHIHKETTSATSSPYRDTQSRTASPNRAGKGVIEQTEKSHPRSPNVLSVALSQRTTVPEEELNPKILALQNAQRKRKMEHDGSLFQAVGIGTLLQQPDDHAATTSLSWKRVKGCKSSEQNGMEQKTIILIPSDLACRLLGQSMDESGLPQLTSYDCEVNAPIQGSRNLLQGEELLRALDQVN
In short: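 Activity is fitted in both directions relative to DMSO. Reporter transcripts are read by RT-PCR, fluorescent primer extension and capillary electrophoresis after 24 h chemical treatment. The cells are HepG2 carrying transiently transfected cis-element-driven reporter units responding to endogenous factors.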

[18] = target: Hepatocyte nuclear factor 6 (Homo sapiens) (UniProt Q9UBC0); assay: ATG_HNF6_CIS: Attagene CIS-FACTORIAL HepG2 Assay for human Hepatocyte Nuclear Factor 6 (HNF6) (AID 2282952); conditions: HepG2 Attagene cis-factorial HNF6 reporter transcription; actives raise or lower the signal
Chain of Hepatocyte nuclear factor 6 (Homo sapiens) (Q9UBC0 whole entry, looked up): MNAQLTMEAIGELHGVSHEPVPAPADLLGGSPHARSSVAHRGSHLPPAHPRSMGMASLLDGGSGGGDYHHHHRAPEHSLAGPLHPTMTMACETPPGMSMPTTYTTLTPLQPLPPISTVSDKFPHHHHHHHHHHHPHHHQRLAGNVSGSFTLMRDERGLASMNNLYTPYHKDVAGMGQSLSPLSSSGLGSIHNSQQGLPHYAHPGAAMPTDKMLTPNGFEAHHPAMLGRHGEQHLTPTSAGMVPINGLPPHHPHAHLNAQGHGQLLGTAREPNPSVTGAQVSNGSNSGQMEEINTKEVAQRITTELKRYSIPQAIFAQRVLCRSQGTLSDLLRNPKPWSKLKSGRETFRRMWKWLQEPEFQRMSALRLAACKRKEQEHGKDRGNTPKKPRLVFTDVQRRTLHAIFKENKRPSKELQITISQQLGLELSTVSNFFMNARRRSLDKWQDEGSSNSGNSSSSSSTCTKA
In short: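 Activity values derive from bidirectional fitting against DMSO of reporter mRNA levels, measured by capillary electrophoresis of labelled RT-PCR products from HepG2 cells exposed 24 h.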

[19] = target: Heat shock factor protein 1 (Homo sapiens) (UniProt Q00613); assay: ATG_HSE_CIS: Attagene CIS-FACTORIAL HepG2 Assay for human Heat Shock Transcription Factor 1 (HSE) (AID 2282953); conditions: HepG2 HSE cis-reporter, Attagene RNA transcription; actives raise or lower the signal
Chain of Heat shock factor protein 1 (Homo sapiens) (Q00613 whole entry, looked up, the tested form may be a part): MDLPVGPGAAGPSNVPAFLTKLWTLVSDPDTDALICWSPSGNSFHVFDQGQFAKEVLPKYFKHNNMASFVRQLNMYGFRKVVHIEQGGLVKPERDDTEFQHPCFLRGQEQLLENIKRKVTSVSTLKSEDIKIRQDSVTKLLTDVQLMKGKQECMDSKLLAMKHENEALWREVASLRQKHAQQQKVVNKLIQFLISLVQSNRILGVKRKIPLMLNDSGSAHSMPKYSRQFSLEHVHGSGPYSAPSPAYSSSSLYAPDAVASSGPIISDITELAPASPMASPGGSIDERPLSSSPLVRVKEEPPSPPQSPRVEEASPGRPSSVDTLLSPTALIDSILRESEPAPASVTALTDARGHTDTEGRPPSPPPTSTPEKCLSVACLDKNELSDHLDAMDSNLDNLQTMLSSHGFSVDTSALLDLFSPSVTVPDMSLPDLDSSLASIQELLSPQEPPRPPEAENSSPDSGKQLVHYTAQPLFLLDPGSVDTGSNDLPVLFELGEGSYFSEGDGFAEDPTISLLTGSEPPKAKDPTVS
In short: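 Read-out: fluorescence of reporter-specific RT-PCR fragments separated by capillary electrophoresis. HepG2 carrying transfected cis-element reporter units; 24 h dosing; activity fitted in both directions relative to DMSO baseline.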

[20] = ATG_MRE_CIS: Attagene CIS-FACTORIAL HepG2 Assay for human Metal Responsive Element (MRE) (AID 2282954); conditions: HepG2 MRE cis-reporter transcription, Attagene multiplex; actives raise or lower the signal
In short: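 Cells were transfected with cis-promoter reporter transcription units, then dosed for 24 h. RNA was reverse-transcribed, amplified, fluorescently labelled and resolved by capillary electrophoresis, and activity was fitted in both directions relative to DMSO.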

Measured: outcome

O=[N+]([O-])c1cc(Cl)ccc1Cl
inactive: all assays above

Cc1ccc(N)cc1N
not listed: [19]
inactive: all other assays above

CCN(CC)c1ccccc1
inactive: all assays above

CCOP(=S)(OCC)SCS(=O)(=O)CC
not listed: [15]
inactive: all other assays above
